{"source": "PubChem BioAssay AID1347165", "about": "(National Center for Advancing Translational Sciences (NCATS), 2019)", "note": "Screen size: about 220,000 compounds; about 5,700 (2.6%) were called active. Another 18% or so got no clear call; they are omitted. The sample holds actives, similar compounds and a random draw of the others, so the mix is not that of the screen. Unmarked numbers belong to inactive results. Calls come from the whole dose curve; as a rule, active = well fitted inhibition curve with a large enough effect; inconclusive = small, poorly fitted or top-dose-only effect; inactive = no such curve, though single readings can be large or run the other way. Potency is the fitted concentration of half-maximal effect.", "data": [{"target": "Lysine-specific demethylase 5B (Homo sapiens) (UniProt Q9UGL1)", "sequence (Q9UGL1 whole entry, looked up)": "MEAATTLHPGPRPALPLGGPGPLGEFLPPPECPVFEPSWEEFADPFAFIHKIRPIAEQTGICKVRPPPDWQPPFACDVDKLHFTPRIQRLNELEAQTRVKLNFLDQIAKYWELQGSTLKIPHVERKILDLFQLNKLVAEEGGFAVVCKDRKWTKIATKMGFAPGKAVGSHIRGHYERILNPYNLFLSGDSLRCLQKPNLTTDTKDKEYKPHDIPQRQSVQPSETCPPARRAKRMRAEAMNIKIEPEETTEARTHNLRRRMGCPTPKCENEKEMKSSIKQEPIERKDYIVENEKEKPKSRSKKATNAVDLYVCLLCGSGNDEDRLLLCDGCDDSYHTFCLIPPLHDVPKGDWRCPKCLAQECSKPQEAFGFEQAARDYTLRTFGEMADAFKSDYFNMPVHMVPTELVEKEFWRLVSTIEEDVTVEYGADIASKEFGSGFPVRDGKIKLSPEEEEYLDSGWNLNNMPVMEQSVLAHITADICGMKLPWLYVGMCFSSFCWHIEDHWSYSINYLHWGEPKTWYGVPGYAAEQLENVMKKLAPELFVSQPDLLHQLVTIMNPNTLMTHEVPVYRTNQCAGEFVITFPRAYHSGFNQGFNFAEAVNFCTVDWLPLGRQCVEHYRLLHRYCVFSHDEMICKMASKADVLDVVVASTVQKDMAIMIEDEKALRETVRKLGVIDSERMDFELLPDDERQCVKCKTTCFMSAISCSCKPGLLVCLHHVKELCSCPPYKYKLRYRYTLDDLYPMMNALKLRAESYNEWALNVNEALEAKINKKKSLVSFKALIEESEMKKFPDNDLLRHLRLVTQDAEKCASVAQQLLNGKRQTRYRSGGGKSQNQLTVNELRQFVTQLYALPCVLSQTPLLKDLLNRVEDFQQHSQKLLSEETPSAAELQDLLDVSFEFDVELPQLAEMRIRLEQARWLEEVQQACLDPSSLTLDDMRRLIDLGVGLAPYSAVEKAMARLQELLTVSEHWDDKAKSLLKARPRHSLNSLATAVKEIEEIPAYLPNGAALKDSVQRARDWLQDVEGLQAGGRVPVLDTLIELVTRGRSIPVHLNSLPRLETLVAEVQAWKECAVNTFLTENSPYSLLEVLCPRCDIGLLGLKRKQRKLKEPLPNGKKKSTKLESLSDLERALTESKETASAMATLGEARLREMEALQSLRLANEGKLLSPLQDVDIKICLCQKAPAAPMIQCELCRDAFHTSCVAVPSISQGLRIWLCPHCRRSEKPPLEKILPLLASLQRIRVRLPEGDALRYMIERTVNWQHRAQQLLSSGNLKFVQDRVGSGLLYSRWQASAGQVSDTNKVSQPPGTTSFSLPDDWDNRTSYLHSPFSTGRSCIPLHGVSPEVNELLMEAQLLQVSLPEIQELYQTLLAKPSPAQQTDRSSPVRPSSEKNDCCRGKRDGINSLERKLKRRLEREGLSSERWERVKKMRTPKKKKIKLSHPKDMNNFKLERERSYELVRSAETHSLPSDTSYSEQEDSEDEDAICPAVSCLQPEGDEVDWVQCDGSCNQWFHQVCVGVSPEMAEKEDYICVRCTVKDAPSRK", "assay": "Primary screen for KDM5B Histone Demethylases FDH-coupled qHTS; note: nearly all actives have a fitted effect of over 70% in size; for activity change, negative = inhibition: 0% is about no effect", "conditions": "FDH-coupled NADH fluorescence (FDH is formaldehyde dehydrogenase); series mostly up to 57.7 µM; activity change, negative = inhibition: at the top concentration", "from_the_text": "Assay Submitter (PI): Qin Yan, Ph.D. (Yale University) and Xiaodong Cheng, Ph.D. (MD Anderson) This project was funded as part of the NCI NEXT Program and Chemical Biology Consortium (CBC) The histone demethylases, KDM5A and KDM5B catalyze the demethylation of lysine 4 on histone H3 (H3K4me3/2). They are overexpressed in a variety of cancers and have been implicated in cancer cell growth, metastasis, drug resistance, and tumor growth. KDM5A is amplified and overexpressed in breast and gastric cancer; and is translocated in leukemia. While KDM5B is highly expressed in human mammary tumors and breast cancer cell lines, but not in normal adult breast tissue. Moreover, knockdown of KDM5B leads to upregulation of tumor suppressor genes, including BRCA1. The goal of this project is to employ qHTS to identify selective small molecule inhibitors of KDM5A/B demethylase activity to better understand the role of KDM5 in cancer and to develop novel therapies. We employed an FDH-coupled assay previously reported by Sakurai et al. to monitor in vitro KDM5 demethylase activity. Compounds showing dose response inhibition are re-acquired, validated, and tested for non-specific interference with the formaldehyde dehydrogenase (FDH) counterscreen. True inhibitors are validated using an AlphaLisa secondary screen, which employs an H3K4(me2-1)-specific antibody to monitor demethylation of a biotin-tagged H3K4(me3) peptide substrate. Inhibitors are profiled against KDM4A and KDM6A AlphaLisa counterscreens to determine level of demethylase specificity; and against the TruHits counterscreen to eliminate non-specific inhibitory activity on the AlphaLISA detection method. Selective inhibitors identified from the primary and secondary screening are tested in cells using immunofluorescence to monitor global H3K4 tri-methylation as a measure of KDM5A/B inhibition. Early Translation Branch (ETB) National Center for Advancing Translational Sciences (NCATS), Rockville, MD National Institute of Health (NIH), Bethesda, Maryland [1] Sakurai, M et al. A miniaturized screen for inhibitors of Jumonji histone demethylases. Mol Biosyst. 2010 Feb;6(2):357-64. doi: 10.1039/b912993f. Epub 2009 Oct 8.\nMaterials: 1536-well Black, solid bottom, medium binding assay plate is purchased from Greiner Bio-one. The enzymes (KDM5B) and substrate (H3K4me3/2) are provided by the principal investigators. The buffer for this assay is composed of 50mM HEPES at pH 7.5 with 0.01% Tween-20. FDH coupled Demethylase qHTS protocol: Three microliter enzyme mix (buffer + 200nM KDM5BDeltaAP final concentration) is dispensed into the assay plate using the BioRAPTR Flying Reagent Dispenser (FRD; […]). Compound (at various final concentration) and control solution is pin transferred to the assay plate using the Kalypsys 1536-pin tool apparatus. The assay plate is incubated for 10 min at room temperature followed by addition of 1uL substrate mix (buffer + 100uM ascorbic acid, 50uM ferrous ammonium sulfate, 12.5uM H3K4Me3, 25uM a-ketoglutarate, 0.25 mM NAD+, 0.25 U/mL formaldehyde dehydrogenase using the FRD yielding a total reaction volume of 4 uL. Initial fluorescence (Read1) is detected using the PerkinElmer ViewLux plate reader equipped with 340 nm excitation and 450 nm emission filters. The final fluorescence (Read2) signal is obtained after 30 min of room temperature incubation. Delta RFU is calculated (Read2 - Read1) and is used to generated dose response curves.", "values": [{"smiles": "COc1ccc(CN2CCc3nc(C(=O)N4CCOCC4)oc3CC2)cc1OC", "activity change, negative = inhibition": "4.99% [at 86.2 µM]"}, {"smiles": "Oc1ccc(/C=C(/Cl)c2ncc(-c3ccc(F)cc3)o2)cc1", "activity change, negative = inhibition": "-3.78%"}, {"smiles": "N#C/C(=C\\c1ccc(-c2cc(Cl)ccc2Cl)o1)c1nc2ccccc2[nH]1", "activity change, negative = inhibition": "13.2%"}, {"smiles": "O=C(CSc1nccn1Cc1ccc(F)cc1)NCc1ccccc1", "activity change, negative = inhibition": "4.1%"}, {"smiles": "Cc1c(C(=O)NCCN(C)C)oc2ccc(S(=O)(=O)N3CCCC3)cc12", "activity change, negative = inhibition": "14%"}, {"smiles": "CC(C)(C)C(=O)c1cn(CCOc2ccccc2F)c2ccccc12", "activity change, negative = inhibition": "-10.2%"}, {"smiles": "CN(c1ccccc1)c1cc(=O)c2ccnc(NC3CCOCC3)c2o1", "activity change, negative = inhibition": "-2.58% [at 86.2 µM]"}, {"smiles": "COc1cc(C2Nc3ccc(C)cc3[C@H]3OCCC[C@@H]23)cc(Cl)c1O", "note": "(stereo partly drawn)", "activity change, negative = inhibition": "-7.36%"}, {"smiles": "COc1ccccc1N1CCN(C(=O)C2CCCN(C(=O)c3ccccc3)CCC(=O)NCC2)CC1", "note": "(stereo not drawn)", "activity change, negative = inhibition": "-0.385%"}, {"smiles": "Cc1ccc(C(C)C)c(OCCSc2nc3ccccc3n2CC(=O)O)c1", "activity change, negative = inhibition": "-10.6%"}, {"smiles": "CC1=C[C@@H](CNC(=O)C2CCCCC2)[C@H](C(C)C)C[C@H]1Cc1nc2ccc(F)cc2[nH]1", "activity change, negative = inhibition": "-21.6% [at 86.2 µM]"}, {"smiles": "Cc1nn2c(c1-c1ccccc1C(C)C)N(C(=O)c1cccc(C#N)c1)CCC2", "activity change, negative = inhibition": "15.3% [at 86.2 µM]"}, {"smiles": "Cc1ccsc1C(=O)N1CCCC2(C1)Nc1cccnc1NC2=NC1CCCC1", "note": "(stereo not drawn)", "Potency": "25.1 µM (active)"}, {"smiles": "CC1CCC2CCCCC2N1C(=O)c1cc([N+](=O)[O-])cc([N+](=O)[O-])c1", "note": "(stereo not drawn)", "activity change, negative = inhibition": "15.2%"}, {"smiles": "COc1nc2nc(CC3CC3)n(C)c2cc1-c1cccc(NC(C)=O)c1", "Potency": "35.5 µM (active)"}, {"smiles": "CCOc1ccc(-c2nc(S(=O)(=O)c3ccc(F)cc3)c(NC)o2)cc1", "activity change, negative = inhibition": "13.1%"}, {"smiles": "CCOc1c(OC)cccc1-c1nc2ccc(-c3ccc(OC)c(OC)c3OC)cc2o1", "Potency": "12.6 µM (active)"}, {"smiles": "O=C(c1ccoc1)N1CCCN(C(=O)C2COc3ccccc3C2)CC1", "note": "(stereo not drawn)", "activity change, negative = inhibition": "-12.2%"}, {"smiles": "CCCCS(=O)CC(O)CCl", "note": "(stereo not drawn)", "activity change, negative = inhibition": "20%"}, {"smiles": "CC(C)(C)Sc1ccc2nn(CC(=O)NCc3ccccc3Cl)c(=O)n2n1", "activity change, negative = inhibition": "-3.69%"}, {"smiles": "Cc1c(-c2ccc(F)cc2)[nH]c2ccc(CNC(=O)c3ccc(CO)o3)cc12", "Potency": "22.4 µM (active)"}, {"smiles": "O=C(c1ccccc1F)N1CCN(C(=O)c2c[nH]c3ccccc23)CC1", "activity change, negative = inhibition": "10.4%"}, {"smiles": "COCc1nc(CCNC(=O)CCc2ccccc2)no1", "activity change, negative = inhibition": "0.693%"}, {"smiles": "O=C(CSc1ncccn1)c1ccc(F)cc1", "activity change, negative = inhibition": "-6.11%"}, {"smiles": "CCOC(=O)c1c(C)[nH]c(C)c1S(=O)(=O)N(C)CC(=O)Nc1cc(C)cc(C)c1", "activity change, negative = inhibition": "12.9%"}, {"smiles": "CCn1cnnc1CC1CCN(C(=O)C2CCN(Cc3nc(-c4cccc(C)c4)oc3C)CC2)CC1", "activity change, negative = inhibition": "-9.74%"}, {"smiles": "O=C(NC1CCCCC1)c1ccc2c(c1)N(Cc1ccc(Cl)cc1)C(=O)c1ccccc1S2=O", "note": "(stereo not drawn)", "activity change, negative = inhibition": "-4.14%"}, {"smiles": "Cc1cccnc1C(=O)N[C@@H]1CN(c2ncccn2)C[C@H]1CO", "Potency": "20 µM (active)"}, {"smiles": "COc1ccc(OC2CN(CC3CCCCC3)C2)cc1", "activity change, negative = inhibition": "27.3% [at 149 µM]"}, {"smiles": "CN1CCC(N2CC[C@H](c3nc4ccccc4s3)C2)CC1", "Potency": "28.2 µM (active)"}, {"smiles": "O=C(Nc1ccc(F)cc1)C1=C(N2CCCC2)c2ccccc2S1(=O)=O", "activity change, negative = inhibition": "-3.03%"}, {"smiles": "O=C1Nc2ccccc2CC12CCN(CC1CC1)C2", "note": "(stereo not drawn)", "activity change, negative = inhibition": "20.3% [at 86.2 µM]"}, {"smiles": "O=C(Nc1cccn2nc(C3CCC3)nc12)c1cccc(F)c1", "activity change, negative = inhibition": "-13.1%"}, {"smiles": "Cc1ccc(CCC(=O)NCc2cccnc2)cc1", "activity change, negative = inhibition": "15.1%"}, {"smiles": "COc1ccccc1C(=O)N1CCC2(C1)C(=NC1CCCCC1)NC(=O)N2c1cccnc1", "note": "(stereo not drawn)", "activity change, negative = inhibition": "22.3% [at 115 µM]"}, {"smiles": "COc1ccc(C(C)=O)cc1CSCc1coc(-c2ccc(C)cc2)n1", "activity change, negative = inhibition": "-2.24%"}, {"smiles": "COc1ccc(-c2nccc3c(=O)cc(N(C)c4ccccc4)oc23)cn1", "activity change, negative = inhibition": "-25.8% [at 86.2 µM]"}, {"smiles": "CC(C)(C)c1ccc(C(=O)Nc2nc3c(s2)C[C@@H]2[C@](C)(CO)[C@H](O)CC[C@@]2(C)[C@@H]3CC(=O)NCc2cccs2)cc1", "Potency": "14.1 µM (active)"}, {"smiles": "Cc1noc(C)c1CC(=O)N1CCC(c2n[nH]c(=O)n2Cc2ccc(F)cc2)CC1", "activity change, negative = inhibition": "3.93%"}, {"smiles": "Cc1ccc(C(NC(=O)c2ccccc2Cl)C(Cl)(Cl)Cl)cc1", "note": "(stereo not drawn)", "activity change, negative = inhibition": "3.03%"}, {"smiles": "CSc1ccccc1N=Cc1ccc(Cl)c(Cl)c1", "activity change, negative = inhibition": "29.7%"}, {"smiles": "O=C(COc1cccc(-n2cnnn2)c1)Nc1ccc(S(=O)(=O)N2CCOCC2)cc1", "activity change, negative = inhibition": "1.49%"}, {"smiles": "COc1ccc(CN2CC(Oc3ccc(OC)cc3)C2)cc1", "activity change, negative = inhibition": "29.7% [at 149 µM]"}, {"smiles": "CCn1ccc2cc(S(=O)(=O)N3CCC(C(=O)N4CCN(C)CC4)CC3)ccc21", "activity change, negative = inhibition": "6.11%"}, {"smiles": "O=C(NCc1ccccn1)c1ccc2nccn2c1", "Potency": "31.6 µM (active)"}, {"smiles": "COC(=O)CC1c2cc(OC)c(OC)cc2CCN1Cc1nc(CC(C)C)no1", "note": "(stereo not drawn)", "activity change, negative = inhibition": "-7.43%"}, {"smiles": "Cc1nc(-c2ccccc2)n(CC(=O)NCc2ccc(F)cc2)c(=O)c1CCO", "activity change, negative = inhibition": "-0.625%"}, {"smiles": "CC(C)c1nnc(NC(=O)c2cc(Cl)c3c(c2)OCCO3)s1", "activity change, negative = inhibition": "-1.89%"}, {"smiles": "O=C1Cc2c(-c3ccc(F)cc3F)n[nH]c2CN1Cc1ccccc1F", "activity change, negative = inhibition": "7.91% [at 86.2 µM]"}, {"smiles": "CCC(C)NC(=O)c1sccc1-c1ccccc1", "note": "(stereo not drawn)", "activity change, negative = inhibition": "-1.07%"}, {"smiles": "O=C(NCC(=O)N1CCCC(C(F)(F)F)C1)c1ccccc1F", "note": "(stereo not drawn)", "activity change, negative = inhibition": "9.21%"}, {"smiles": "O=C(NCc1ccc(Cl)nc1)c1ccn2cncc2c1", "activity change, negative = inhibition": "-8620% [at 86.2 µM]"}, {"smiles": "CCOC(=O)COn1c(=O)c(-c2ccc(OCC)cc2)[n+]([O-])c2ccccc21", "activity change, negative = inhibition": "-7.54%"}]}]}
